Inconclusive results are not listed. A number with no mark means an inactive call. The source made the active and inactive calls. The call rests on the fitted dose curve; in most records, active means well fitted cell-killing curve with a large enough effect; inconclusive means small, poorly fitted or top-dose-only effect, or effect the other way; inactive means no such curve, though single readings can be large or run the other way.
Assay: Quantitative High-Throughput drug screen in 47 multiple myeloma cell lines against the NCATS MIPE library collection: KMS28BM_JCRB cell viability assay (AID 1919874); further: nearly all actives have a fitted effect of over 35% in size
Conditions: CellTiter-Glo ATP, 48 h; series mostly up to 45.8 µM; viability, % of control: at the top concentration
Excerpt: PI: Beverly A. Mock Ph.D.
Laboratory of Cancer Biology and Genetics,
Center for Cancer Research, National Cancer Institute,
National Institute of Health, Bethesda, Maryland
Drug resistance and disease progression are common in multiple myeloma (MM) patients, underscoring the need for new therapeutic combinations. […] We hypothesized that effective combinations would reduce MYC expression and enhance p16 activity. […] These preclinical data identify potentially useful drug combinations for evaluation in drug-resistant MM and reveal potential mechanisms of combined drug sensitivity.
Described herein is the primary MIPE qHTS used to cherrypick compounds. Validated compounds were then further tested for potential synergistic activiy.
[1] Peat TJ, Gaikwad SM, Dubois W, Gyabaah-Kessie N, Zhang S, Gorjifard S, Phyo Z, Andres M, Hughitt VK, Simpson RM, Miller MA, Girvin AT, Taylor A, Williams D, D'Antonio N, Zhang Y, Rajagopalan A, Flietner E, Wilson K, Zhang X, Shinn P, Klumpp-Thomas C, McKnight C, Itkin Z, Chen L, Kazandijian D, Zhang J, Michalowski AM, Simmons JK, Keats J, Thomas CJ, Mock BA. Drug combinations identified by high-throughput screening promote cell cycle transition and upregulate Smad pathways in myeloma. Cancer Lett. 2023 Aug 1;568:216284. doi: 10.1016/j.canlet.2023.216284. Epub 2023 Jun 24. PMID: 37356470; PMCID: PMC10408729.
SEQUENCE No. (e.g., 1, 2, 3, etc.); […] (e.g., Cells, Incubation, Reagent, etc.); VALUE and DESCRIPTION.
1; Cells; 5 uL; white, solid bottom 1536-well Greiner assay plate.
2; Compounds; 23 nL; Kalypsis pin tool (Wako USA) equipped with a 1536-well pin head to transfer to the assay plates.
3; Incubation; 48 hours; 37C incubation.
4; Reagent;5uL; CellTiter Glo (Promega).
5; Detector; 425V; Luminescence; Viewlux PerkinElmer.
NOTES (numbers refer to Sequence numbers above)
1. The cell-based screening methods employed in this study were like those previously published. Briefly, the corresponding myeloma cell lines were screened in 1,536-well plates with 500 cells, 5-uL per well for inhibition of cell viability (assessed by measuring ATP levels with CellTiterGlo).
2. NCATS MIPE 4.0 library of approved and investigational drugs were added using the Kalypsis pin tool. Wells treated with DMSO only for 100% viability and media only for 0% viability were used as controls.
3. The assay plates were covered and incubated for 48 hours in a 37C, 5% CO2 incubator with controlled humidity.
4. After 48 hours, CellTilter-GloTM luminescent substrate mix (Promega) reagent was added to the assay plate and plates we incubated for 5 min at room temperature.
5. Signal was measured as median relative luminescence units on a ViewLux (PerkinElmer) multiplate reader.
[1] Heske CM, Davis MI, Baumgart JT, Wilson K, Gormally MV, Chen L, Zhang X, Ceribelli M, Duveau DY, Guha R, Ferrer M, Arnaldez FI, Ji J, Tran HL, Zhang Y, Mendoza A, Helman LJ, Thomas CJ. Matrix Screen Identifies Synergistic Combination of PARP Inhibitors and Nicotinamide Phosphoribosyltransferase (NAMPT) Inhibitors in Ewing Sarcoma. Clin Cancer Res. 2017 Dec 1;23(23):7301-7311. doi: 10.1158/1078-0432.CCR-17-1121. Epub 2017 Sep 12. PMID: 28899971; PMCID: PMC6636827.
Potency means the concentration at half of the fitted maximal effect.

SMILES | Potency | viability, % of control
CCCc1nc(C)c2c(=O)[nH]c(-c3cc(S(=O)(=O)N4CCN(CC)CC4)ccc3OCC)nn12 | 3.72 µM (active) | 
C1CCC(C(CC2CCCCN2)C2CCCCC2)CC1 (stereo not given) | 9.35 µM (active) | 
COCCCOc1cc(C[C@@H](C[C@H](N)[C@@H](O)C[C@H](C(=O)NCC(C)(C)C(N)=O)C(C)C)C(C)C)ccc1OC |  | 118%
N=C(N)c1ccc(OCCCCCOc2ccc(C(=N)N)cc2)cc1 | 5.9 µM (active) | 
NCCCC(O)(P(=O)(O)O)P(=O)(O)O | 14.8 µM (active) | 
Cc1onc(-c2ccccc2Cl)c1C(=O)N[C@@H]1C(=O)N2[C@@H]1SC(C)(C)[C@@H]2C(=O)O |  | 97.6%
CCC(=O)O[C@]1(C(=O)SCF)[C@H](C)C[C@H]2[C@@H]3C[C@H](F)C4=CC(=O)C=C[C@]4(C)[C@@]3(F)[C@@H](O)C[C@@]21C |  | 95.3%
CC(C)Cn1cnc2c(N)nc3ccccc3c21 | 14.8 µM (active) | 
COc1cc(NCc2ccc3nc(N)nc(N)c3c2C)cc(OC)c1OC | 20.9 µM (active) | 
O=C(N[C@H](CO)[C@H](O)c1ccc([N+](=O)[O-])cc1)C(Cl)Cl |  | 100%
COc1ccc2c(c1)c(CC(=O)OCC(=O)O)c(C)n2C(=O)c1ccc(Cl)cc1 |  | 115%
Nc1nc(=S)c2[nH]cnc2[nH]1 | 5.26 µM (active) | 
CCOC(=O)[C@H](CCc1ccccc1)N[C@H]1CCc2ccccc2N(CC(=O)O)C1=O | 18.7 µM (active) | 
CCCCCCNC(=O)n1cc(F)c(=O)[nH]c1=O |  | 102%
CC(C)(C)NC(=O)[C@H]1CC[C@H]2[C@@H]3CC[C@H]4NC(=O)C=C[C@]4(C)[C@H]3CC[C@]12C |  | 96.4%
S=P(N1CC1)(N1CC1)N1CC1 |  | 100%
CC(C)NCC(O)c1ccc(NS(C)(=O)=O)cc1 (stereo not given) |  | 91.4%
C[C@@H]1C[C@H]2[C@@H]3CCC4=CC(=O)C=C[C@]4(C)[C@@]3(Cl)[C@@H](O)C[C@]2(C)[C@@]1(OC(=O)c1ccco1)C(=O)CCl | 29.6 µM (active) | 
NC1(c2ccc(-c3nc4ccn5c(=O)[nH]nc5c4cc3-c3ccccc3)cc2)CCC1 | 9.35 µM (active) | 
CCCN[C@H]1CCc2nc(N)sc2C1 |  | 88%

SMILES | Potency | viability, % of control
CN(C)CCc1c[nH]c2ccc(C[C@H]3COC(=O)N3)cc12 |  | 91.1%
CC(C)C1CCC(C(=O)N[C@H](Cc2ccccc2)C(=O)O)CC1 (stereo not given in full) |  | 102%
Nc1ccc(S(=O)(=O)Nc2ccccn2)cc1 |  | 127%
NNC(=O)c1ccncc1 |  | 107%
CO[C@@]12[C@H](COC(N)=O)C3=C(C(=O)C(C)=C(N)C3=O)N1C[C@@H]1N[C@@H]12 | 6.62 µM (active) | 
CN(C)c1ccc(C(=C2C=CC(=[N+](C)C)C=C2)c2ccc(N(C)C)cc2)cc1 | 0.0743 µM (active) | 
Oc1c(Cl)cc(Cl)c2cccnc12 | 16.6 µM (active) | 
CCN(CC)CCn1c(=O)c(Cc2ccc(OC)cc2)nc2ccccc21 |  | 87.2%
C[C@@H](NCCCc1cccc(C(F)(F)F)c1)c1cccc2ccccc12 |  | 121%
CN1CCN(c2c(F)cc3c(=O)c(C(=O)O)cn(CCF)c3c2F)CC1 |  | 121%
COc1ccc(C(=O)CC(=O)c2ccc(C(C)(C)C)cc2)cc1 | 7.43 µM (active) | 
NC(=O)c1cccnc1 |  | 119%
COc1cc(NS(=O)(=O)c2ccc(N)cc2)nc(OC)n1 |  | 114%
Cc1noc(NS(=O)(=O)c2ccc(N)cc2)c1C |  | 91.2%
COC(c1ccccc1)(c1ccccc1)[C@H](Oc1nc(C)cc(C)n1)C(=O)O |  | 111%
C[C@@H]1CN(c2c(F)c(N)c3c(=O)c(C(=O)O)cn(C4CC4)c3c2F)C[C@H](C)N1 |  | 126% [at 23.2 µM]
CO[C@@H]1[C@@H](OC(N)=O)[C@@H](O)[C@H](Oc2ccc3c(O)c(NC(=O)c4ccc(O)c(CC=C(C)C)c4)c(=O)oc3c2C)OC1(C)C | 9.35 µM (active) | 
CNCC[C@H](Oc1cccc2ccccc12)c1cccs1 | 26.4 µM (active) | 
O=P(O)(O)C(O)(Cc1cccnc1)P(=O)(O)O |  | 106%
COc1nc(N)nc2c1ncn2[C@@H]1O[C@H](CO)[C@@H](O)[C@@H]1O |  | 114%

Reference: PubChem BioAssay (NCATS)
